These results are taken from PubChem BioAssay (Tox21).

Results filed as inconclusive are left out. Calls of active or inactive are those of the source. Calls come from the whole dose curve; as a rule, active = well fitted activation curve with a large enough effect in the repeat runs; inconclusive = weak or mixed curves; inactive = no such curve, though single readings can be large or run the other way. Positions of bridges follow the written chain, without caps; N, C: chain ends. Non-standard residues stand in square brackets, D forms with d. Residues, ends and D or L forms follow the SMILES beside them. *: point of attachment. X1 = CC[C@@H](C)[C@@H](N)C1=N[C@H](C(=O)*)CS1; Dab(CH2SO3H) = N[C@@H](CCNCS(=O)(=O)O)C(=O)O; d(aIle) = CC[C@H](C)[C@@H](N)C(=O)O; X3 = CC[C@@H](C)CCCCC(=O)*; dOrn = NCCC[C@@H](N)C(=O)O; Dab = NCC[C@H](N)C(=O)O
% is set by controls: 0 for no effect and ±100 for the full control effect; potency is the fitted concentration of half-maximal effect.

The target of the assay is Nuclear receptor subfamily 1 group I member 2 (Homo sapiens) (UniProt O75469). The experiment in a line: CYP3A4 induction through human pregnane X receptor (PXR) by small molecules, qHTS assay (AID 1346984). Note: nearly all actives have a fitted effect of over 40% in size. To be noted: DPX-2 HepG2 PXR, CYP3A4-luciferin luminescence, 24 h; series mostly up to 46.1 µM; activation: at the top concentration. The text has this: National Center for Advancing Translational Sciences [NCATS]
NIH Chemical Genomics Center [NCGC]
U.S. Environmental Protection Agency [EPA]
National Institutes of Environmental Health Sciences [NIEHS]
National Toxicology Program [NTP]
The Pregnane X receptor (PXR), a ligand activated nuclear receptor plays a critical role in the regulation of genes involved in drug metabolism and transporters. Activation of PXR is responsible for unwanted adverse drug reactions. PXR binds xenobiotics and when compounds interact with PXR enhances the expression of CYP3A genes. Identifying the compounds with the potential for PXR activation and CYP3A4 induction can be of importance in improving the efficacy of drugs with less toxicity and avoiding drug-drug interactions.
DPX-2 (Puracyp, Inc.) cell lines, used for screening against human PXR activation has HepG2 cells co-transfected with a PXR response element and a luciferase construct containing CYP3A4 promoter. Increase in luciferase activity can be used to identify the compounds that cause the induction of CYP3A4.
DPX-2 cells were dispensed at 2,000 cells per well in 5uL of assay medium into white, solid-bottom 1536-well plates using a Multidrop Combi dispenser (Thermo Scientific). The assay plates were incubated at 37C for 5hr before transferring 23nL of test compounds dissolved in DMSO and positive control via Pintool station (Wako). The assay plates were incubated at 37C for 24hr. After 24hr compound treatment, 1uL of 3uM (final concentration) P450 substrate (P450-Glo CYP3A4 screening system with Luciferin-IPA, Promega) was added by a Flying Reagent Dispenser (FRD, Aurora Discovery). The assay plates were incubated for 3hr at 37C. Then 5ul One-Glo assay reagent (Promega) was added to each plate by an FRD and following 30 min incubation at room temperature, luciferase activity was quantified on a ViewLux plate reader (Perkin Elmer).
Background: Quantitative high-throughput screening tests each substance at several concentrations.
Turning to `C[C@H](NCCc1ccc(O)cc1)[C@H](O)c1ccc(O)cc1`, the “activation” value was -0.83% (inactive).
`C=C1C(=C/C=C2\CCC[C@]3(C)[C@@H]([C@H](C)CCCC(C)C)CC[C@@H]23)C[C@@H](O)C[C@@H]1O`: the “activation” value was 1.11% (inactive).
As for `CC(C)=CCC/C(C)=C/CC/C(C)=C/CC/C(C)=C/CC1=C(C)C(=O)c2ccccc2C1=O`, the “activation” value was 3.27% (inactive).
On the same count and under the same terms, under `COC1=C(OC)C(=O)C(C/C=C(\C)CC/C=C(\C)CC/C=C(\C)CC/C=C(\C)CC/C=C(\C)CC/C=C(\C)CC/C=C(\C)CC/C=C(\C)CC/C=C(\C)CCC=C(C)C)=C(C)C1=O` stands 5.56% (inactive).
Turning to `CCCC(CCC)C(=O)OC1C[C@H]2CC[C@@H](C1)[N+]2(C)C` (stereo not given in full), the “activation” value was 3.54% (inactive).
For the compound `NCC1CCC(C(=O)O)CC1` (stereo not given), the “activation” value was -2.97% [at 20.6 µM] (inactive).
Consider `C[S+](C)CCC(N)C(=O)O` (stereo not given), for which the “activation” value is -8.86% (inactive).
Same read-out and setting: under `CC[C@@H](C)CCCCC(=O)N[C@@H](CCNCS(=O)(=O)O)C(=O)N[C@H](C(=O)N[C@@H](CCNCS(=O)(=O)O)C(=O)N[C@H]1CCNC(=O)[C@H]([C@@H](C)O)NC(=O)[C@H](CCNCS(=O)(=O)O)NC(=O)[C@H](CCNCS(=O)(=O)O)NC(=O)[C@H](CC(C)C)NC(=O)[C@@H](CC(C)C)NC(=O)[C@H](CCNCS(=O)(=O)O)NC1=O)[C@@H](C)O` (X3-[Dab(CH2SO3H)]T[Dab(CH2SO3H)][Dab][Dab(CH2SO3H)][dL]L[Dab(CH2SO3H)][Dab(CH2SO3H)]T; lactam 4-C) stands -11.5% (inactive); under `CC(C)C[C@H](NC(=O)[C@@H](COC(C)(C)C)NC(=O)[C@H](Cc1ccc(O)cc1)NC(=O)[C@H](CO)NC(=O)[C@H](Cc1c[nH]c2ccccc12)NC(=O)[C@H](Cc1cnc[nH]1)NC(=O)[C@@H]1CCC(=O)N1)C(=O)N[C@@H](CCCN=C(N)N)C(=O)N1CCC[C@H]1C(=O)NNC(N)=O`, -5.26% (inactive); under `CN1C(=O)C[C@@H](C(=O)N[C@@H](Cc2cnc[nH]2)C(=O)N2CCC[C@H]2C(N)=O)NC1=O`, -13.9% (inactive).
Regarding `CC1=C(/C=C/C(C)=C/C=C/C(C)=C/C=C/C=C(C)/C=C/C=C(C)/C=C/C2=C(C)CCCC2(C)C)C(C)(C)CCC1`, the “activation” value was 29.1% (inactive).
Take `OCl`: the “activation” value was -1.26% (inactive).
In the case of `c1ccc2c(c1)OCC(CN1CCCCC1)O2` (stereo not given), the “activation” value is -0.433% (inactive).
On to `CN1[C@@H](CC(=O)c2ccccc2)CCC[C@H]1C[C@H](O)c1ccccc1`, for which the “activation” value is 29.8% (inactive).
For the compound `COc1cc2c(cc1OC)[C@@H](Cc1cc(OC)c(OC)c(OC)c1)[N+](C)(CCCOC(=O)CC/C=C/CCC(=O)OCCC[N+]1(C)CCc3cc(OC)c(OC)cc3[C@H]1Cc1cc(OC)c(OC)c(OC)c1)CC2` (stereo not given in full), the “activation” value was -3.67% (inactive).
The same measure, in the same setting: the same measure for `C=C1C(CCl)(CCl)C2(Cl)C(Cl)C(Cl)C1(Cl)C2(Cl)Cl` (stereo not given): -17% (inactive); for `CCOC(=O)[C@H](CCc1ccccc1)N[C@@H](C)C(=O)N1[C@H](C(=O)O)C[C@H]2CCCC[C@@H]21`: 20% (inactive); for `O=c1[nH]c(=O)n([C@H]2C[C@H](O)[C@@H](CO)O2)cc1/C=C/Br`: -14.7% (inactive).
Still for that read-out and setting: under `CC(C)OC(=O)Nc1ccc2nc(-c3cscn3)[nH]c2c1` stands -7.22% (inactive).
Same read-out and setting: under `N=C(N)c1ccc(/C=C/c2ccc(C(=N)N)cc2O)cc1` stands -6.04% (inactive); under `Nc1nc(/C(=C/CC(=O)O)C(=O)N[C@@H]2C(=O)N3C(C(=O)O)=CCS[C@H]23)cs1`, -2.99% (inactive); under `O=C(O)c1ccc(NC2OC[C@@H](O)[C@H](O)[C@H]2O)cc1` (stereo not given in full), -1.15% (inactive).
With `CC1CCCCN1CCCOC(=O)c1ccccc1` (stereo not given), the “activation” value was -4.71% (inactive).
For `CN(C)CCC(O)(c1ccccc1)c1ccccc1Cl` (stereo not given), the Potency is 12.6 µM (active).
As for `c1ccc(-n2cnnn2)cc1`, the “activation” value is 2.33% (inactive).
As to `Cc1cccc(C)c1NC(=O)C1CCCCN1C` (stereo not given), the “activation” value was 6.14% (inactive).
Still for that read-out and setting: under `CC(C)NCC1CCc2cc(CO)c([N+](=O)[O-])cc2N1` (stereo not given) stands 9.08% [at 20.6 µM] (inactive); under `O=C(O)Cc1nn(Cc2ccc(Br)cc2F)c(=O)c2ccccc12`, 10.5% (inactive); under `CO[C@H](C(=O)[C@@H](O)[C@@H](C)O)C1Cc2cc3cc(O[C@H]4C[C@@H](O[C@H]5C[C@@H](O)[C@H](O)[C@@H](C)O5)[C@@H](O)[C@@H](C)O4)c(C)c(O)c3c(O)c2C(=O)[C@H]1O[C@H]1C[C@@H](O[C@H]2C[C@@H](O[C@H]3C[C@](C)(O)[C@H](O)[C@@H](C)O3)[C@H](O)[C@@H](C)O2)[C@H](O)[C@@H](C)O1` (stereo not given in full), 11.9% (inactive).
As to `Cc1c(N)nc([C@H](CC(N)=O)NC[C@H](N)C(N)=O)nc1C(=O)N[C@H](C(=O)N[C@H](C)[C@@H](O)[C@H](C)C(=O)N[C@H](C(=O)NCCc1nc(-c2nc(C(=O)NCCCCN=C(N)N)cs2)cs1)[C@@H](C)O)[C@@H](O[C@@H]1O[C@@H](CO)[C@@H](O)[C@H](O)[C@@H]1O[C@H]1O[C@H](CO)[C@@H](O)[C@H](OC(N)=O)[C@@H]1O)c1cnc[nH]1`, the “activation” value was -4.65% (inactive).
Same read-out and setting: under `CCN(CC)C(=O)[C@]1(c2ccccc2)C[C@@H]1CN` stands 3.24% (inactive); under `CC[C@@H](C)[C@@H](N)C1=N[C@H](C(=O)N[C@@H](CC(C)C)C(=O)N[C@@H](CCC(=O)O)C(=O)N[C@@H](C(=O)N[C@@H]2CCCCNC(=O)[C@@H](CC(N)=O)NC(=O)[C@@H](CC(=O)O)NC(=O)[C@@H](Cc3cnc[nH]3)NC(=O)[C@@H](Cc3ccccc3)NC(=O)[C@@H]([C@H](C)CC)NC(=O)[C@@H](CCCN)NC2=O)[C@@H](C)CC)CS1` (X1-LE[d(aIle)][dK][dOrn][dI][dF][dH][dD][dN]; lactam 4-C), -6.99% [at 20.6 µM] (inactive).
Take `C/C(=C\C(=O)OCCCCCCCCC(=O)O)C[C@@H]1OC[C@H](C[C@@H]2O[C@H]2[C@@H](C)[C@H](C)O)[C@@H](O)[C@H]1O`: the “activation” value was 4.77% (inactive).
On the same count and under the same terms, under `CC(C)(O/N=C(\C(=O)N[C@@H]1C(=O)N2C(C(=O)[O-])=C(C[n+]3ccccc3)CS[C@H]12)c1csc(N)n1)C(=O)O` stands -0.247% [at 20.6 µM] (inactive).
In the case of `Cc1cc(CC(C)CC(C)(C)C)n(O)c(=O)c1` (stereo not given) (tested in a mixture with another compound), the “activation” value was -12.7% (inactive).
The same measure, in the same setting: under `CO/N=C(\C(=O)N[C@@H]1C(=O)N2C(C(=O)O)=C(CSc3nc(C)c(CC(=O)O)s3)CS[C@H]12)c1csc(N)n1` stands -0.378% (inactive).
Turning to `CC(C)c1ncc([N+](=O)[O-])n1C`, the “activation” value is -11.2% (inactive).
Still for that read-out and setting: under `CC/C=C\C/C=C\C/C=C\C/C=C\C/C=C\CCCC(=O)O` stands -3.73% (inactive).
As for `CC1(C)S[C@@H]2[C@H](NC(=O)[C@@H](NC(=O)N3CCNC3=O)c3ccccc3)C(=O)N2[C@H]1C(=O)O`, the “activation” value was -1.03% [at 20.6 µM] (inactive).
Still for that read-out and setting: the same measure for `C=N[C@@H](C(=O)N[C@@H]1C(=O)N2[C@@H]1SC(C)(C)[C@@H]2C(=O)O)c1ccccc1`: -9.85% (inactive).
